We go through 63 sequences from the supplement of paper PMC10338343.

± gives the standard deviation. Whole data set: some 8,200 sequences, median “pre-steady-state target cleavage rate” near 0.024, cut for the highest 2% near 1.3. For the sample, the highest values were picked, then their nearest neighbours and some sequences at random.

This test deals with MIWI (PIWIL1) piRISC loaded with L1MC piRNA (30 nt). The test can be described thus: pre-steady-state target cleavage rate (min^-1); MIWI and MILI are mouse PIWI proteins and EfPiwi is from a freshwater sponge; tags in brackets are library labels; higher = faster piRNA-guided slicing of the target. The settings on record: guide: L1MC piRNA 5'p-UAACUAAAUACUAUGCAAGCUGUAGGUCCU
The method in brief: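 A transcribed, DNA-blocked target RNA library (0.1 nM) and 1 nM active affinity-purified piRISC bearing one synthetic guide were incubated in HEPES–potassium acetate buffer at 33 °C for 0–8 or 0–960 min, either with or without 500 nM GTSF1 partner protein. Uncleaved targets were sequenced, normalised to depth and to weakly complementary targets, and pooled over three trials, with k3 capped at 0.0001 min^-1. The pre-steady-state cleavage rate was derived with a burst-and-steady-state fit.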

The mark [1] stands for this setting: auxiliary factor: 500 nM mouse GTSF1.
[2] abbreviates: auxiliary factor: none (no GTSF1).

Regarding UCCACCAACAGCAUGCAUAGUAUUUAGUUA, the “pre-steady-state target cleavage rate” value is 0.943 ± 0.032 under setting [1] and 0.0211 ± 0.0046 under setting [2]. Turning to UGGACCUACAGCGUUGCAUAGUAUUUAGUUA, the “pre-steady-state target cleavage rate” value under setting [1] came out at 1.33 ± 0.11 and the “pre-steady-state target cleavage rate” value under setting [2] worked out at 0.0647 ± 0.013. Taken in the same sequence, the figures for UCCUGGUUCAGCAUGCAUAGUAUUUAGUUA were 0.93 ± 0.036 and 0.0172 ± 0.0043. For UCGACGUACAGCUUGGAUAGUAUUUAGUUA, in that order: 1.24 ± 0.042 and 0.0503 ± 0.0083.

Turning to UCGACCUACAGCUUGCAUAGUUAAUAGUUA, the “pre-steady-state target cleavage rate” value reads like this: under setting [1], 0.122 ± 0.019; under setting [2], 0.00697 ± 0.0029. For the sequence UGGACCUACAGCUUGCAUAGUAUAUAGUUA, the “pre-steady-state target cleavage rate” value under setting [1] was determined as 0.892 ± 0.062 and the “pre-steady-state target cleavage rate” value under setting [2] stood at 0.0341 ± 0.0087.

Turning to UCGACCGUACAGCUUGCAUAGUAUUUAGUUA, the “pre-steady-state target cleavage rate” value by setting is: under setting [1], 1.26 ± 0.046; under setting [2], 0.0719 ± 0.013.

In the case of UGGACCUACAGCAAGCAUAGUAUUUAGAAA, the “pre-steady-state target cleavage rate” value under setting [1] worked out at 0.271 ± 0.031. Consider UCCUCCUACACCUUCCAUAGUAUUUAGUUA, for which the “pre-steady-state target cleavage rate” value under setting [1] turned out to be 0.0661 ± 0.024.

For the sequence AGGAACCUACAGCUUGCAUAGUAUUUAGUUA, the “pre-steady-state target cleavage rate” value was determined as 1.23 ± 0.059 under setting [1] and 0.0809 ± 0.014 under setting [2]. Turning to UCGUCCUACAGCAUGCAUAGUAUUUAGUUA, the “pre-steady-state target cleavage rate” value is 1.26 ± 0.047 under setting [1] and 0.0282 ± 0.0049 under setting [2]. Take UCGAACUACAGCUUGCAUAGUAUUUAGUUA: the “pre-steady-state target cleavage rate” value turned out to be 1.39 ± 0.049 under setting [1] and 0.0698 ± 0.011 under setting [2]. Taken in the same sequence, the figures for AGGACCUACAGCUUGCAUAGUAUAUAGUUA were 0.884 ± 0.066 and 0.0667 ± 0.017. For AGGACCUACAGCGUUGCAUAGUAUUUAGUUA, in that order: 1.21 ± 0.086 and 0.0748 ± 0.015. Take UCCACUUACAGCUUGCAUAGUAUUUAGUUA: the “pre-steady-state target cleavage rate” value runs as follows: under setting [1], 1.17 ± 0.034; under setting [2], 0.0668 ± 0.0094. Take UGGACCUACAGCUUGCAUAGUAUUAAGUUA: the “pre-steady-state target cleavage rate” value by setting is: under setting [1], 0.719 ± 0.06; under setting [2], 0.0363 ± 0.006. For UCCACCUACAGCUUUGCAUAGUAUUUAGUUA, the “pre-steady-state target cleavage rate” value under setting [1] worked out at 0.885 ± 0.054 and the “pre-steady-state target cleavage rate” value under setting [2] was determined as 0.0278 ± 0.0062. For UCCUGGUACAGCUUGCAUAGUAUUCUAGUUA, in that order: 0.442 ± 0.092 and 0.00651 ± 0.0028. On to UCCUCCUACAGCUUGCAUAAUAUUUAGUUA, for which the “pre-steady-state target cleavage rate” value is, setting by setting: under setting [1], 0.52 ± 0.03; under setting [2], 0.0234 ± 0.0044. Taken in the same sequence, the figures for AGGACACUACAGCUUGCAUAGUAUUUAGUUA were 1.13 ± 0.083 and 0.0749 ± 0.011. For AGGACCUGACAGCUUGCAUAGUAUUUAGUUA, in that order: 1.17 ± 0.07 and 0.067 ± 0.011. UCCUCCUACACCUUGCAAAGUAUUUAGUUA: the “pre-steady-state target cleavage rate” value is 0.831 ± 0.043 under setting [1] and 0.0328 ± 0.0065 under setting [2]. Taken in the same sequence, the figures for AGGUGGUACAGCUUGCAUAGUAUUUAGUUA were 1.36 ± 0.057 and 0.0811 ± 0.015. Taken in the same sequence, the figures for UCCUGGAUCAGGUAGCAUAGUAUUUAGUUA were 0.0152 ± 0.0033 and 0.00289 ± 0.0022. UCGACCUACAGCUUGGUUAGUAUUUACAAA: the “pre-steady-state target cleavage rate” value under setting [1] worked out at 0.0826 ± 0.02.

Take UCCUGGAUGUGCUUGCUUAGUAUUUAGUAA: the “pre-steady-state target cleavage rate” value reads like this: under setting [1], 0.0383 ± 0.008; under setting [2], 0.0104 ± 0.0033.

In the case of UCCACCUACUGCUUGCUUAGUAUUUAGUUA, the “pre-steady-state target cleavage rate” value under setting [1] turned out to be 0.816 ± 0.029 and the “pre-steady-state target cleavage rate” value under setting [2] worked out at 0.0276 ± 0.0058.

Take UCCUGGAUGUCCUUGCAUAGUAUAUUAGUUA: the “pre-steady-state target cleavage rate” value under setting [1] was determined as 0.025 ± 0.0089. Take UCCUGGAUGAGCUUGCAUUGUAUUUACUUA: the “pre-steady-state target cleavage rate” value reads like this: under setting [1], 0.0649 ± 0.016; under setting [2], 0.00906 ± 0.0031.

Regarding UCCACCUACAGCUUGCAUUGUAUUUACAAA, the “pre-steady-state target cleavage rate” value under setting [1] came to 0.112 ± 0.024. UCCUGCUACCGCUUGCAUAGUAUUUAGUUA: the “pre-steady-state target cleavage rate” value runs as follows: under setting [1], 1.1 ± 0.1; under setting [2], 0.0571 ± 0.011. On to AGGAGGAACAGCUUGCAUAGUAUUUAGUUA, for which the “pre-steady-state target cleavage rate” value came to 1.41 ± 0.065 under setting [1] and 0.0955 ± 0.019 under setting [2]. Take UCCACCUACAGCUUGCAUAGUUUUUAGAUA: the “pre-steady-state target cleavage rate” value amounted to 0.16 ± 0.029 under setting [1] and 0.0077 ± 0.0023 under setting [2]. In the case of UCCACCUACGCUUGCAUAGUAUUUAGUUA, the “pre-steady-state target cleavage rate” value reads like this: under setting [1], 0.998 ± 0.04; under setting [2], 0.0451 ± 0.0077. For AGGACCUACAGCUUGCAUAGUAUUUAGUA, in that order: 0.795 ± 0.042 and 0.0502 ± 0.014.

As to UCCUCCUACAGCAUGCAUAGUAUUUAGAAA, the “pre-steady-state target cleavage rate” value under setting [1] stood at 0.485 ± 0.066. For the sequence AGGACCUACAGCCUUGCAUAGUAUUUAGUUA, the “pre-steady-state target cleavage rate” value was 1.23 ± 0.069 under setting [1] and 0.0878 ± 0.019 under setting [2].

UCCACCUACAGCUUGGAAAGUAUUUAGUUA: the “pre-steady-state target cleavage rate” value under setting [1] is 1.01 ± 0.03 and the “pre-steady-state target cleavage rate” value under setting [2] was found to be 0.00576 ± 0.0018.

On to UCCACCUACAGCUUGGAUAGUAUUUAGUAA, for which the “pre-steady-state target cleavage rate” value runs as follows: under setting [1], 0.747 ± 0.054; under setting [2], 0.0244 ± 0.0052. Taken in the same sequence, the figures for AGCGACCUACAGCUUGCAUAGUAUUUAGUUA were 1.37 ± 0.049 and 0.112 ± 0.019. On to AGGACGUACAGCUUGGAUAGUAUUUAGUUA, for which the “pre-steady-state target cleavage rate” value under setting [1] was found to be 1.36 ± 0.067 and the “pre-steady-state target cleavage rate” value under setting [2] is 0.0579 ± 0.0083. Regarding UCCUGGUACAGCUAGCAUAGUAAUUAGUUA, the “pre-steady-state target cleavage rate” value is, setting by setting: under setting [1], 0.379 ± 0.053; under setting [2], 0.00998 ± 0.0037. Take UGCUGCUACAGCUUGCAUAGUAUUUAGUUA: the “pre-steady-state target cleavage rate” value is, setting by setting: under setting [1], 1.55 ± 0.058; under setting [2], 0.0595 ± 0.011. On to UCGACCUACAGCUUGAAUAGUAUUUAGUUA, for which the “pre-steady-state target cleavage rate” value under setting [1] worked out at 1.48 ± 0.05 and the “pre-steady-state target cleavage rate” value under setting [2] was found to be 0.0397 ± 0.0067.

For UCCUCCUACAGCUUGCAUAGUACUUUAGUUA, the “pre-steady-state target cleavage rate” value by setting is: under setting [1], 0.588 ± 0.024; under setting [2], 0.00867 ± 0.0017. Regarding UCCUGGUUGUGCUUGCAUAGUAUUUAGUAA, the “pre-steady-state target cleavage rate” value came to 0.2 ± 0.022 under setting [1] and 0.0175 ± 0.0053 under setting [2]. Take UCCUGGAACAGCUUGCAUAUAUUUAGUUA: the “pre-steady-state target cleavage rate” value is 0.0784 ± 0.011 under setting [1] and 0.0034 ± 0.0028 under setting [2].

UCCACCUACAGCCUGCAUAGUAUUUAGUUA: the “pre-steady-state target cleavage rate” value was 1.15 ± 0.033 under setting [1] and 0.0634 ± 0.01 under setting [2]. Consider AGGCCUACAGCUUGCAUAGUAUUUAGUUA, for which the “pre-steady-state target cleavage rate” value was 1.41 ± 0.075 under setting [1] and 0.107 ± 0.019 under setting [2]. With UCCUGGAAGUCCUUGCAUAGUAUUUAGUUA, the “pre-steady-state target cleavage rate” value is, setting by setting: under setting [1], 0.175 ± 0.02; under setting [2], 0.0104 ± 0.0031. As to UCCACCUACAGCUUGCGAUAGUAUUUAGUUA, the “pre-steady-state target cleavage rate” value under setting [1] is 0.0565 ± 0.018.

With AGGACCUACUGCUUGGAUAGUAUUUAGUUA, the “pre-steady-state target cleavage rate” value by setting is: under setting [1], 1.34 ± 0.052; under setting [2], 0.061 ± 0.0085.

As to UCCUGGAUCAGCUUGCAUACUAUUUUCAAA, the “pre-steady-state target cleavage rate” value under setting [1] worked out at 0.00597 ± 0.0043. Take UCCACGAUCAGCUUGCAUAGUAUUUAGUAA: the “pre-steady-state target cleavage rate” value is, setting by setting: under setting [1], 1.09 ± 0.079; under setting [2], 0.0387 ± 0.009. Regarding UCCUGGAUCAACUUGCAUAGUAUUUAGUUA, the “pre-steady-state target cleavage rate” value runs as follows: under setting [1], 1.01 ± 0.051; under setting [2], 0.0248 ± 0.0054. For UCGACCUACAGCUUGCAUAGAAUUUUCAAA, under setting [1], the “pre-steady-state target cleavage rate” value came to 0.369 ± 0.059. As for UCCUGGAACAGCUUGCAUAGUAUUAUGUUA, the “pre-steady-state target cleavage rate” value is 0.169 ± 0.023 under setting [1] and 0.013 ± 0.0044 under setting [2]. For AGGACCUACAGCAUGCAUACUAUUUAGUUA, in that order: 0.39 ± 0.023 and 0.0205 ± 0.0035. Regarding UCCUGGUACUGCAUGCAUAGUAUUUAGUUA, the “pre-steady-state target cleavage rate” value runs as follows: under setting [1], 0.556 ± 0.045; under setting [2], 0.00786 ± 0.0024. For the sequence UCCACCUACAGCUUGGAUAGUAUUUAGUUA, the “pre-steady-state target cleavage rate” value reads like this: under setting [1], 1.44 ± 0.056; under setting [2], 0.0469 ± 0.0082.

Turning to UCGACCUACAGCUUCAUAGUAUUUAGUUA, the “pre-steady-state target cleavage rate” value is, setting by setting: under setting [1], 1.14 ± 0.042; under setting [2], 0.0128 ± 0.0025. In the case of AGCACGUACAGCUUGCAUAGUAUUUAGUUA, the “pre-steady-state target cleavage rate” value is 1.28 ± 0.043 under setting [1] and 0.064 ± 0.011 under setting [2].

With UCGACCUACUGCUUGCAUAGUAUUUAGUUA, the “pre-steady-state target cleavage rate” value runs as follows: under setting [1], 1.41 ± 0.035; under setting [2], 0.0694 ± 0.011.
